# Results taken from PubChem BioAssay (EPA / NIEHS).
# Results filed as inconclusive are left out. Activity calls are given as the source filed them. Rule for the calls, unless noted: active = hit-call score of the fitted dose curve at least 0.9, where 1 is the maximum; inconclusive = response in the unintended direction; inactive = score below 0.9.
# Assays:
# [1] = read-out: X-box binding protein 1 (XBP1), XBP1 (gene 7494); assay: LTEA_HepaRG_XBP1: Life Technologies and Expression Analysis (LTEA) Assay for X-box binding protein 1 (XBP1) using HepaRG (AID 2283540; active = hit-call score of the fitted dose curve at least 0.9, where 1 is the maximum; inactive = score below 0.9); details: mRNA level, 48 h; actives raise or lower the signal
# How it was run: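 Human HepaRG monolayers receive test chemical for 48 h across an eight-point half-log series starting at 100 uM. XBP1 mRNA gain or loss is scored against DMSO by qRT-PCR.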
# [2] = LTEA_HepaRG_LDH_cytotoxicity: Cytotoxicity Assessment in the Life Technologies and Expression Analysis (LTEA) Assay (AID 2283563)
# How it was run: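 Human HepaRG hepatic cells are treated with test chemicals for 48 h at up to 100 uM in 0.5% DMSO. Cytotoxicity is scored from medium LDH against the vehicle control.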
# [3] = Tanguay_ZF_120hpf_MORT_legacy: (Legacy) Oregon State University Tanguay Lab 120 Hour Post-fertilization zebrafish Assay for Mortality (AID 2283633)
# How it was run: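 Mortality endpoint from a multiplexed whole-embryo zebrafish screen. Dechorionated wild-type embryos received compound at 6 hpf and remained under static exposure at 28C until 120 hpf, with death noted as a present/absent call.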
# [4] = Tanguay_ZF_120hpf_YSE_legacy: (Legacy) Oregon State University Tanguay Lab 120 Hour Post-fertilization zebrafish Assay for Yolk Sac Edema (AID 2283634);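 for AC50: actives raise the incidence of yolk sac edema above the DMSO baseline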
# How it was run: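 Readout: presence or absence of yolk sac edema at 120 hpf, fitted upward against DMSO controls. Exposure ran statically from 6 hpf in dechorionated embryos kept at 28C.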
# [5] = Tanguay_ZF_120hpf_AXIS_legacy: (Legacy) Oregon State University Tanguay Lab 120 Hour Post-fertilization zebrafish Assay for Body Axis Malformation (AID 2283635)
# How it was run: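 Static 6–120 hpf chemical exposure of dechorionated wild-type 5D zebrafish, one per well at 28C; morphology endpoint scored binary at 120 hpf relative to DMSO control.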
# [6] = Tanguay_ZF_120hpf_EYE_legacy: (Legacy) Oregon State University Tanguay Lab 120 Hour Post-fertilization zebrafish Assay for Eye Malformation (AID 2283636);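 note: binary presence or absence of eye malformation scored by brightfield in 120 hpf larvae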
# How it was run: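 5D wild-type embryos, pronase-dechorionated at 4 hpf; static exposure 6–120 hpf, 28C, dark; DMSO 0.64% final; 5uM trimethyltin chloride positive control. Binary eye-defect scoring at 120 hpf; dead embryos not scored.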
# [7] = Tanguay_ZF_120hpf_SNOU_legacy: (Legacy) Oregon State University Tanguay Lab 120 Hour Post-fertilization zebrafish Assay for Snout Malformation (AID 2283637)
# How it was run: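 Binary brightfield scoring of snout malformation at 120 hpf. Dechorionated 5D wild-type embryos, one per well, static exposure from 6 hpf at 28C, sealed and dark; final DMSO 0.64% (vol/vol), DMSO as baseline; 5uM trimethyltin chloride positive control.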
# [8] = Tanguay_ZF_120hpf_OTIC_legacy: (Legacy) Oregon State University Tanguay Lab 120 Hour Post-fertilization zebrafish Assay for Otic Vesicle Malformation (AID 2283639)
# How it was run: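 Binary scoring of otic vesicle defects at 120 hpf in zebrafish (Tropical 5D) held under static exposure at 28C, sealed and shaded, with final DMSO 0.64%. Embryos dying by 24 or 120 hpf excluded; fitted positively against DMSO.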
# [9] = Tanguay_ZF_120hpf_BRAI_legacy: (Legacy) Oregon State University Tanguay Lab 120 Hour Post-fertilization zebrafish Assay for Brain Malformation (AID 2283641)
# How it was run: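 Brain malformation in Tropical 5D zebrafish was recorded as a binary endpoint after static compound exposure from early development to 120 hpf at 28C. Activity was analysed against DMSO as negative control.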
# [10] = Tanguay_ZF_120hpf_JAW_legacy: (Legacy) Oregon State University Tanguay Lab 120 Hour Post-fertilization zebrafish Assay for Jaw Malformation (AID 2283638);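 for AC50: active means more embryos with jaw malformation than DMSO controls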
# How it was run: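 Static waterborne exposure of dechorionated wild-type (Tropical 5D) zebrafish from 6 to 120 hpf at 28C, 0.64% DMSO vehicle; 5uM trimethyltin chloride served as positive control. Jaw morphology recorded as binary at 120 hpf.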
# [11] = Tanguay_ZF_120hpf_PE_legacy: (Legacy) Oregon State University Tanguay Lab 120 Hour Post-fertilization zebrafish Assay for Pericardial Edema (AID 2283640);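 for AC50: potency for increased incidence of pericardial edema versus DMSO baseline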
# How it was run: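 Read-out is the presence or absence of pericardial edema at 120 hpf under brightfield, with gain of signal fitted against DMSO controls. Larvae (5D wild-type) were statically exposed at 28C with 0.64% final DMSO.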
# [12] = TOX21_p53_BLA_p2_viability: Viability Assessment in the Tox21 HCT-116 p53 Agonism Beta-lactamase Assay, Phase 2 (AID 2283591);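 note: compound exposure lasted 16 h at 37 °C; actives lower the ATP signal meaning cytotoxicity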
# How it was run: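 HCT116 p53-bla cells, 4000/well, dosed after 5 h plating (217-fold dilution of DMSO stocks) and incubated 16 h at 37C. Viability taken as cellular ATP by CellTiter-Glo luminescence after 30 min RT; signal loss marks cytotoxicity.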
# [13] = biological target: Cellular tumor antigen p53 (Homo sapiens) (UniProt P04637); assay: TOX21_p53_BLA_p3_ratio: Tox21 HCT-116 p53 Agonism Beta-lactamase Assay, Ratio, Phase 3 (AID 2283596)
# Cellular tumor antigen p53 (Homo sapiens), sequence (P04637 whole entry, looked up): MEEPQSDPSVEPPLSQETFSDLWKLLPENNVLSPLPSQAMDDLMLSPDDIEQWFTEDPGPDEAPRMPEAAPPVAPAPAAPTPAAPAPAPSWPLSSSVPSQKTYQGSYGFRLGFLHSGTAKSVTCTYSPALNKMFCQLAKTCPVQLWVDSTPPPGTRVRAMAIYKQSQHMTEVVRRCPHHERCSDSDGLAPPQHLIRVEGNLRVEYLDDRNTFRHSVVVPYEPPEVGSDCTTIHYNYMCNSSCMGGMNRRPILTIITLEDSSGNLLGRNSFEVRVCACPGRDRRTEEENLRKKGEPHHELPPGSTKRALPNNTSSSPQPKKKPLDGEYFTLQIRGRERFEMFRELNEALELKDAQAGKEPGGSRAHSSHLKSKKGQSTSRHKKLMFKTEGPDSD
# How it was run: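 Cells were seeded at 4000/well, rested 5 h at 37C, then dosed with DMSO compound solutions (217-fold dilution) for 16 h. CCF4-AM substrate was loaded for 2 h at room temperature, and the 460/530 nm emission ratio was fitted for gain of signal versus DMSO.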
# [14] = TOX21_p53_BLA_p5_viability: Viability Assessment in the Tox21 HCT-116 p53 Agonism Beta-lactamase Assay, Phase 5 (AID 2283600)
# How it was run: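 Viability is taken from cellular ATP content, measured by luciferase luminescence in the same wells after the beta-lactamase ratio read. Cells are seeded at 4000 per well and exposed to DMSO-dissolved compounds, diluted 217-fold, for 16 h.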
# [15] = biological target: Cellular tumor antigen p53 (Homo sapiens) (UniProt P04637); assay: TOX21_p53_BLA_p4_ratio: Tox21 HCT-116 p53 Agonism Beta-lactamase Assay, Ratio, Phase 4 (AID 2283601)
# How it was run: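 HCT-116 p53 beta-lactamase reporter cells (4000/well) preincubated 5 h, then compound (217-fold dilution of DMSO stock) for 16 h at 37C. CCF4-AM substrate added 2 h at room temperature; 460/530 nm emission ratio fitted upward versus DMSO.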
# [16] = TOX21_p53_BLA_p4_viability: Viability Assessment in the Tox21 HCT-116 p53 Agonism Beta-lactamase Assay, Phase 4 (AID 2283597);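 note: hits lower the luminescence signal meaning cytotoxicity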
# How it was run: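 Viability is taken as cellular ATP: after 16 h compound exposure of HCT116 cells and a 2 h room-temperature CCF4-AM substrate step, CellTiter-Glo reagent is added and luminescence is measured 30 min later.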
# [17] = biological target: Cellular tumor antigen p53 (Homo sapiens) (UniProt P04637); assay: TOX21_p53_BLA_p2_ratio: Tox21 HCT-116 p53 Agonism Beta-lactamase Assay, Ratio, Phase 2 (AID 2283592)
# How it was run: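 Cleaved-to-uncleaved substrate ratio (460 vs 530 nm) measured in HCT116 cells with an inducible beta-lactamase reporter linked to p53 activity. Compounds incubated 16 h at 37C before 2 h room-temperature CCF4-AM loading.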
# [18] = TOX21_p53_BLA_p3_viability: Viability Assessment in the Tox21 HCT-116 p53 Agonism Beta-lactamase Assay, Phase 3 (AID 2283593);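 note: cells exposed to compound for 16 h before reading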
# How it was run: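 HCT116 cells, 4000/well, dosed 5 h after plating by pin transfer (217-fold dilution from DMSO stock) and incubated 16 h at 37C, 5% CO2. Viability read as ATP luminescence with CellTiter-Glo after 30 min at room temperature.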
structure (smiles),measurement,setting,value
O=[N+]([O-])C(Br)(CO)CO,outcome,[1],inactive
same,outcome,[2],inactive
same,outcome,[3],inactive
same,outcome,[4],inactive
same,outcome,[5],inactive
same,outcome,[6],inactive
same,outcome,[7],inactive
same,outcome,[8],inactive
same,outcome,[9],inactive
CC(C)COC(=O)c1ccccc1C(=O)OCC(C)C,outcome,[1],inactive
same,outcome,[2],inactive
same,outcome,[4],inactive
same,outcome,[5],inactive
same,AC50,[6],30.5 µM (active)
same,AC50,[7],44.1 µM (active)
same,AC50,[10],29.7 µM (active)
same,outcome,[8],inactive
same,outcome,[11],inactive
c1ccc(C2CO2)cc1 (centres undefined),outcome,[1],inactive
same,outcome,[2],inactive
same,outcome,[12],inactive
same,outcome,[13],inactive
same,outcome,[14],inactive
same,outcome,[15],inactive
same,outcome,[4],inactive
same,outcome,[5],inactive
same,outcome,[6],inactive
same,outcome,[7],inactive
same,outcome,[10],inactive
same,outcome,[8],inactive
same,outcome,[11],inactive
same,outcome,[9],inactive
CO[C@@H]1[C@H](OC(=O)NC(=O)CCl)CC[C@]2(CO2)[C@H]1[C@@]1(C)O[C@@H]1CC=C(C)C,outcome,[1],inactive
same,outcome,[2],inactive
same,outcome,[13],inactive
same,outcome,[16],inactive
same,AC50,[4],0.0035 µM (active)
same,outcome,[5],inactive
same,outcome,[6],inactive
same,AC50,[7],0.239 µM (active)
same,AC50,[10],0.0405 µM (active)
same,outcome,[8],inactive
same,AC50,[11],0.0102 µM (active)
same,outcome,[9],inactive
O=C1CCCO1,outcome,[1],inactive
same,outcome,[2],inactive
same,outcome,[17],inactive
same,outcome,[18],inactive
same,outcome,[13],inactive
same,outcome,[16],inactive
same,outcome,[14],inactive
same,outcome,[15],inactive
same,outcome,[3],inactive
same,outcome,[4],inactive
same,outcome,[5],inactive
same,outcome,[6],inactive
same,outcome,[7],inactive
same,outcome,[10],inactive
same,outcome,[8],inactive
same,outcome,[11],inactive
N#CC(Br)(Br)C(N)=O,outcome,[1],inactive
same,outcome,[2],inactive
same,outcome,[17],inactive
same,outcome,[13],inactive
same,AC50,[16],70.2 µM (active)
same,outcome,[14],inactive
same,outcome,[15],inactive
same,outcome,[4],inactive
same,outcome,[5],inactive
same,outcome,[6],inactive
same,outcome,[7],inactive
same,outcome,[10],inactive
same,outcome,[8],inactive
same,outcome,[11],inactive
N#CC(Br)Br,outcome,[1],inactive
same,outcome,[2],inactive
same,outcome,[5],inactive
same,outcome,[7],inactive
same,outcome,[10],inactive
same,outcome,[8],inactive
same,outcome,[11],inactive
Cc1ccc(N)cc1,outcome,[1],inactive
same,outcome,[2],inactive
same,outcome,[17],inactive
same,outcome,[13],inactive
same,outcome,[16],inactive
same,outcome,[14],inactive
same,outcome,[15],inactive
same,outcome,[3],inactive
same,outcome,[4],inactive
same,outcome,[6],inactive
same,outcome,[7],inactive
same,outcome,[10],inactive
same,outcome,[8],inactive
same,outcome,[11],inactive
CCCCCCCCCCCCCN1CC(C)OC(C)C1 (centres undefined),outcome,[1],inactive
same,outcome,[2],inactive
same,outcome,[17],inactive
same,outcome,[18],inactive
same,outcome,[13],inactive
same,outcome,[15],inactive
same,outcome,[4],inactive
same,outcome,[5],inactive
same,outcome,[6],inactive
same,outcome,[7],inactive
same,outcome,[10],inactive
same,outcome,[8],inactive
same,outcome,[11],inactive
same,outcome,[9],inactive
